Here are results for 14 compounds from PubChem BioAssay (Tox21).

The nature of the experiment: cAMP Responsive Elements (CRE) small molecule agonists, cell-based qHTS assay: qHTS cell viability counter screen (AID 2060914). Also: nearly all actives have a fitted effect of over 50% in size. In a few lines:
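Luminescence read-out (CellTiter-Glo, 30 min RT) of ATP-based viability in CRE-bla HEK 293T cells, run in the same wells as the β-lactamase reporter assay after 3 h compound treatment at 37 °C.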
A general note: qHTS replaces the single test concentration by a dilution series.

Records with an inconclusive call do not appear. Entries that show only a call come without a potency. Calls of active or inactive are those of the source. Calls follow the shape of the dose curve; as a rule, active = well fitted cell-killing curve with a large enough effect in the repeat runs; inconclusive = weak or mixed curves, or effect the other way; inactive = flat fitted curve, though single readings scatter.
Potency is read from the fitted curve at half-maximal effect.

Turning to `NNC(=O)CCCCC(=O)NN`, the Potency entry was “inactive”.

Consider `CN(C)CCC(c1ccc(Cl)cc1)c1ccccn1` (centres undefined), for which the Potency result is “inactive”. To `CCCCC(CC)CN=C(N)NC(N)=NCCCCCCN=C(N)NC(N)=NCC(CC)CCCC` (centres undefined) belongs 16.8 µM (active). Turning to `O=c1cc(-c2ccccc2)oc2ccc3ccccc3c12`, the Potency was 21.7 µM (active). Then `CCCC[C@H]1CN(CC2CCOCC2)C(=O)OC12CCN(C1(C)CCN(C(=O)c3c(C)ncnc3C)CC1)CC2`, with “inactive”; and `CCCCC(=O)O`, with “inactive”. Then `Cc1ccc([N+](=O)[O-])c(N)c1`, with “inactive”. To `C=CCOCC(O)CS(=O)(=O)O` (centres undefined) belongs “inactive”; to `Oc1ccc(Nc2ccccc2)cc1`, “inactive”; to `CN(C)CCOC(=O)COc1ccc(Cl)cc1`, “inactive”. Regarding `O=C1CC2(CCCC2)CC(=O)N1CCNCC1COc2ccccc2O1` (centres undefined), the Potency entry was “inactive”. In the case of `N[C@H](Cc1c[nH]c2ccccc12)C(=O)O`, the Potency result was “inactive”. Then `CC1(C)[C@@H](O)CC[C@]2(C)[C@H]3C(=O)C=C4[C@@H]5C[C@@](C)(C(=O)O)CC[C@]5(C)CC[C@@]4(C)[C@]3(C)CC[C@@H]12`, with “inactive”; and `CC(C)(C)c1ccc(OCC2CO2)cc1` (centres undefined), with “inactive”.
